Results as given in PubChem BioAssay AID463173 (ICCB-Longwood Screening Facility, Harvard Medical School, 2010).
Out of some 52,000 compounds screened, about 1,700 (3.3%) were called active. The sample holds actives, similar compounds and a random draw of the others, so the mix is not that of the screen. A number with no mark means an inactive call. Rule as the data show it: active = survival mostly below about 52% (no sharp cut-off); inactive = mostly above about 56%.

test system: Wild type; test: growth inhibition of S. aureus wild type versus tarO mutant, primary screen, teichoic acid synthesis inhibitors, RN4220, OD600 (AID 463173); conditions: S. aureus RN4220 wild type/DeltatarO growth, OD600, 18 h, hits give low values, screened at 18.75 µg/mL (by protocol)

Row | Compound | survival
1 | Cc1ccc(C(=O)COC(=O)c2cc(-c3ccc(Cl)cc3)nc3ccccc23)cc1 | 117%
2 | CCOC(=O)n1c(SCC)nc2ccccc21 | 104%
3 | O=C(Cn1nc(-c2ccc(Cl)cc2)ccc1=O)NCCc1ccccc1 | 45%
4 | CCOc1ccc(CCNC(=O)C2COc3ccccc3C2)cc1OCC (stereo not drawn) | -2% (active)
5 | CC(C)CCNC(=O)CCC(=O)N1Cc2ccccc2Oc2ncccc21 | 65%
6 | CCOC(=O)c1ccccc1NS(=O)(=O)c1c(-c2ccc(C)cc2)csc1C(=O)OC | 134%
7 | COc1ccccc1CCNC(=O)c1cc2ccccn2n1 | 152%
8 | CC(C)c1cc(-c2nc(-c3cccc(Cl)c3)no2)n[nH]1 | 131%
9 | Cc1nn(C)c2c1c(-c1ccccc1)cc(=O)n2Cc1c(F)cccc1Cl | -6% (active)
10 | CCOC(=O)c1cnc(-c2ccccc2)nc1Nc1ccc(C)cc1 | 111%
11 | Cc1ccc(Cl)cc1N1CCN(S(=O)(=O)c2ccc3c(c2)CC(=O)N3C)CC1 | 113%
12 | COc1ccc(CNC(=O)Cn2c(SCC(=O)Nc3ccc(OC)cc3)nc3ccccc32)cc1 | 69%
13 | CCOc1ccc(C(=O)NCCS(=O)(=O)N2CCN(c3ccccc3F)CC2)cc1OCC | 102%
14 | Cc1ccc(NC(=O)CN2C(=O)C(c3ccccc3)=NC23CCCCC3)cc1C | 89%
15 | COc1cccc2cc(C(=O)Nc3ccc(CC(=O)O)cc3)c(=O)oc12 | 73%
16 | COC(=O)c1c(NC(=O)COc2cc(C)ccc2C(C)C)sc2c1CCC(C)C2 (stereo not drawn) | 66%
17 | Cc1cc(F)ccc1NC(=O)Cn1cc(S(=O)(=O)NC(C)C)c(S(=O)(=O)NC(C)C)c1 | 73%
18 | COc1ccc(C(CNC(=O)c2oc3cc(C)c(C)cc3c2C)N2CCCCC2)cc1 (stereo not drawn) | 102%
19 | Cc1ccccc1C(=O)Nc1ccc(OCc2cc(=O)n3cccc(C)c3n2)cc1 | 72%
20 | O=C(NCc1ccccc1Cl)c1ccc(NC(=O)N2CCSc3ccccc32)cc1 | 67%
21 | CCOc1cccc2c1N[C@@H](c1ccc(C(=O)O)cc1)[C@H]1CC=C[C@@H]21 | 78%

Row | Compound | survival
22 | COc1ccc(-c2nc3c(c(SCC(=O)Nc4ccccc4F)n2)Cc2cc(C)ccc2O3)cc1 | 80%
23 | CN(Cc1ccccc1)C(=O)CSc1c2c(nc3ccc(Cl)cc13)CCCC2 | 0% (active)
24 | C=Cc1ccc(Cn2c(C(=O)O)c(CNCc3ccc(F)cc3)c3ccc(C)cc32)cc1 | 68%
25 | Cc1ccc2c(c1)c1c3n2CCN(C(=O)c2cccc(C(F)(F)F)c2)C3CCC1 (stereo not drawn) | 5% (active)
26 | Cc1ccc(Sc2c(C)nn(-c3ccccc3)c2OC(=O)CC(C)C)cc1 | 45%
27 | O=C(c1cccs1)N1CCCc2ccccc21 | 124%
28 | COc1ccc(Nc2ncc3c(n2)CCN(Cc2ccc(Br)s2)C3)c(OC)c1 | 127%
29 | COc1ccc(C)cc1S(=O)(=O)Nc1cccc(-c2ccc(N3CCC(C)CC3)nn2)c1 | -4% (active)
30 | Cc1cn(C)c(CC(=O)N2CCN(c3ccccc3F)CC2)c1C(=O)O | 69%
31 | CCOC(=O)Cn1c(=O)n(CC2CCCO2)c2nc(-c3ccc(C)cc3)nc(C(N)=O)c21 (stereo not drawn) | 63%
32 | CCOC(=O)c1ccccc1Nc1cc(C)nc2nc(-c3ccco3)nn12 | 133%
33 | COc1ccc(C(=O)NCC(c2cccnc2)N2CCc3ccccc3C2)cc1OC (stereo not drawn) | 93%
34 | CCn1c(SC)nnc1C1CCCN(C(=O)c2ccccc2-c2ccccc2)C1 (stereo not drawn) | 120%
35 | CCc1ccc(-n2nc(C)c3c(C(=O)Nc4cccc(C(F)(F)F)c4)cc(C)nc32)cc1 | -3% (active)
36 | O=C(c1cc2ccc3cccnc3c2[nH]1)N1CCN(c2ccccc2)CC1 | 59%
37 | COc1ccc(C2=C(Nc3ccc(C)c(C)c3)c3ccccc3C2=O)cc1 | 90%
38 | Cc1ccc2nc(Cl)c3cc(C(=O)N4CCCC(C)C4)sc3c2c1 (stereo not drawn) | -2% (active)
39 | COc1cc(Cl)c(C)cc1NC(=O)CNC(=O)Cn1ccc2ccccc2c1=O | 65%
40 | O=C(Nc1c(C(=O)N2CCOCC2)cnn1-c1ccccc1)c1ccccc1F | 104%
41 | COc1cccc(N2CC(NC(=O)C(c3ccccc3)c3ccccc3)CC2=O)c1 (stereo not drawn) | 65%
42 | COc1cccc(NC(=O)N(Cc2c[nH]c3ccccc23)C2CCCCC2)c1 | 71%

Row | Compound | survival
43 | CC1=CC(C)(C)N(CC(=O)c2ccccc2)c2ccc(C)cc21 | 109%
44 | COc1ccccc1-c1nnc(SCC(=O)OC(C)C)n1-c1ccccc1 | 115%
45 | COc1ccc(-c2c3c(=O)n(C)c(=O)n(C)c3c3c(-c4ccccc4)nc4ccccc4n23)cc1 | 64%
46 | CCc1ccc(NC(=O)CN2CCSc3ccc(S(=O)(=O)N4CCCC4)cc32)cc1 | -6% (active)
47 | COc1ccc(C2CC(=O)N(Cc3cccc(F)c3)c3ccccc3S2)cc1 (stereo not drawn) | 9% (active)
48 | O=C(Nc1ccccc1C(F)(F)F)C1CCN(c2nnc(-n3cccc3)s2)CC1 | 113%
49 | O=C(NCCCO)C(=O)NCC(c1ccc2c(c1)OCO2)N1CCOCC1 (stereo not drawn) | 10% (active)
50 | CCc1ccccc1NC(=O)CCCN1C(=O)CCn2nc(-c3cn(C)c4ccccc34)cc21 | 134%
51 | Cc1cc(C(=O)N2CCN(c3cc(Cl)ccc3C)CC2)c2c(C)nn(-c3ccccc3)c2n1 | 136%
52 | CCCC1=Nc2cc(C(=O)N3CCC(C)CC3)ccc2Sc2ccc(C)cc21 | 107%
53 | O=C(Nn1c(Cc2ccccc2)nc2ccccc2c1=O)c1ccco1 | 107%
54 | COCCNC(=O)CSc1c2c(nc3cc(Cl)ccc13)CCCC2 | 71%
55 | O=C(Nc1ccc(F)cc1)c1oc2ccccc2c1NC(=O)C1CCCCC1 | 14%
56 | C=C(C)Cn1c(=O)c2c(nc3n2CCN3c2ccc(F)cc2)n(C)c1=O | 85%
57 | COc1ccc(C)cc1Nc1c2c(nc3nc(-c4cccs4)nn13)CCCC2 | 63%
58 | COc1ccc(-c2nc(CSCC(=O)NCCc3ccc(C)cc3)c(C)o2)cc1OC | 72%
59 | Cc1ccc(NC(=O)CN2C(=O)CSc3ccc(S(=O)(=O)N4CCCC4)cc32)cc1F | 99%
60 | N=c1n(CCN2CCCCC2)c2ccccc2n1CC(O)COc1ccc(Cl)cc1Cl (stereo not drawn) | -3% (active)
61 | Cc1ccc(-c2noc(CNC(=O)c3ccc(C(C)(C)C)cc3)n2)cc1 | 89%
62 | CC(Oc1ccc(/C=C(/C#N)C(=O)N2CCOCC2)cc1)C(=O)O (stereo not drawn) | 104%
63 | CCOc1ccccc1NC(=O)Cn1c(=O)ccc2cc(S(=O)(=O)N3CCCC3)ccc21 | -3% (active)
